Data on 75 compounds can be found in PubChem BioAssay AID1347146 (National Center for Advancing Translational Sciences (NCATS), 2019).

Where “and” joins values, the source holds several entries; their conditions need not be identical. Identical values can stand only once. Records with an inconclusive call do not appear. A call without a number means that no potency is given here. Calls of active or inactive are those of the source. Calls come from the whole dose curve; as a rule, active = well fitted inhibition curve with a large enough effect; inconclusive = small, poorly fitted or top-dose-only effect; inactive = no such curve, though single readings can be large or run the other way.

In the assay the target is Nicotinamide N-methyltransferase (Homo sapiens) (UniProt P40261). The assay is described as follows: qHTS Assay for Inhibitors of N-terminal methyltransferase 1 (NTMT1): NNMT MTaseGlo counterscreen assay. A digest of the protocol:
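Luminescent MTase-Glo read-out of SAH from nicotinamide methylation: 1 µM nicotinamide, 100 µM SAM, 125 nM NNMT, 30 min RT after ~15 min compound preincubation. Values normalized to no-enzyme/DMSO controls, Hill-fitted.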
Potency is the fitted concentration of half-maximal effect.

Chain of Nicotinamide N-methyltransferase (Homo sapiens) (P40261 whole entry, looked up): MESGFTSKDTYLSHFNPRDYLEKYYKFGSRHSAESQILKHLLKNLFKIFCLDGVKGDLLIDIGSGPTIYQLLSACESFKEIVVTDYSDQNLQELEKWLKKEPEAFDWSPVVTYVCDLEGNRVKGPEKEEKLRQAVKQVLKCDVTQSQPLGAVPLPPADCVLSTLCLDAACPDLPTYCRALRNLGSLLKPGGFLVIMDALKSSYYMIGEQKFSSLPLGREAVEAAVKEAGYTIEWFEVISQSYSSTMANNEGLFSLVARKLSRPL

Consider `N.N.N.N.N.N.N.N.N.N.N.N.N.N.O.O.[Ru+4].[Ru+5].[Ru+5]`, for which the Potency entry was “inactive”. Consider `COc1cc2nc(N3CCCN(C)CC3)nc(NC3CCNCC3)c2cc1OC`, for which the Potency entry is “inactive”.

As to `COc1cc2c(NC3CCN(C(C)C)CC3)nc(N3CCC(F)(F)CC3)nc2cc1OCCCN1CCCCC1`, the Potency result was “inactive”. The same measure for `CN(C)CCCC1(c2ccc(F)cc2)OCc2cc(C#N)ccc21` (stereo not given): “inactive”; for `Cc1nnc(SCC2=C(C(=O)O)N3C(=O)[C@@H](NC(=O)Cn4cnnn4)[C@H]3SC2)s1`: “inactive”. For `OC[C@H]1O[C@H](n2cnc3c(N[C@H]4CCC[C@@H]4O)ncnc32)[C@H](O)[C@@H]1O` the value was “inactive”; for `Cc1ccccc1CNc1ncnc2c1ncn2[C@@H]1O[C@H](CO)[C@@H](O)[C@H]1O`, “inactive”; for `Cc1cccc(C2CN(C)CCc3c2cc(O)c(O)c3Cl)c1` (stereo not given), “inactive”. For `S=C(S)N1CCCC1` the value was 25.1 µM (active); for `CN(C)C(=O)/N=N/C(=O)N(C)C`, “inactive”. On to `CN(C)[C@@H]1C(=O)C(C(N)=O)=C(O)[C@@]2(O)C(=O)C3=C(O)c4c(O)ccc(Cl)c4[C@@H](O)[C@H]3C[C@@H]12`, for which the Potency entry is “inactive”.

Consider `COc1cc(/C=C(\C#N)C(=O)c2ccc(O)c(O)c2)cc(I)c1O`, for which the Potency entry was “inactive”. The same measure for `COc1cc2c(NC3CCN(C(C)C)CC3)nc(N3CCCN(c4ccccc4)CC3)nc2cc1OCCCN1CCCC1`: “inactive”; for `Oc1ccc(O)cc1`: 39.8 µM (active). For `O=C(/C=C/c1ccc(O)cc1)c1ccc(O)cc1O` the value was “inactive”; for `O=C(O)Cc1ccc(O)c(O)c1`, “inactive”.

On to `O=c1c(-c2ccc(O)cc2)coc2cc(O)cc(O)c12`, for which the Potency entry is “inactive”.

With `Cc1ccc(S(=O)(=O)/C=C/C#N)cc1`, the Potency was 15.8 µM (active). The same measure for `O=c1[nH]c(=S)[nH]c(-c2ccccc2)c1Cc1c(O)ccc2ccccc12`: “inactive”; for `NC[C@@H]1O[C@H](C23CC4CC(CC(C4)C2)C3)Cc2c1ccc(O)c2O`: “inactive”.

As for `Clc1nccc2c1ccc1ccccc12`, the Potency result is “inactive”.

For the compound `COC(=O)[C@H]1[C@H]2C[C@H]3c4[nH]c5ccccc5c4CCN3C[C@H]2CC[C@@H]1O`, the Potency result is “inactive”.

Turning to `CC[n+]1c(/C=C/C=C2/N(C)c3ccccc3C2(C)C)sc2ccccc21`, the Potency was 15.8 µM (active).

For `N#C/C(=C\c1ccc(O)c(O)c1)C(=O)c1ccc(O)c(O)c1`, the Potency entry was “inactive”. For `CCCCCCCCCCCCCCCCCC(=O)OC(CC(=O)O)C[N+](C)(C)C` (stereo not given) the value was “inactive”; for `CC(C)NC[C@H](O)c1ccc(O)c(O)c1`, “inactive”; for `CCCCNc1ccc(C(=O)OCCN(C)C)cc1`, “inactive”. For `O=C1NC(=O)C(c2ccccc2[N+](=O)[O-])=C1Nc1ccc(O)c(Cl)c1` the value was “inactive”; for `N=C(N)c1ccc(OCCCCCOc2ccc(C(=N)N)cc2)cc1` (tested in a mixture with another compound), “inactive”. Turning to `OC[C@H]1O[C@@H](n2cnc3cncnc32)[C@H](O)[C@@H]1O`, the Potency was 11.2 µM (active). For `COc1ccccc1CNCCCCCCNCCCCCCCCNCCCCCCNCc1ccccc1OC` the value was “inactive”; for `O=Nc1ccc2oc(=O)ccc2c1`, “inactive”.

With `CC(C)NCC(O)c1ccc(O)c(O)c1` (stereo not given), the Potency result is “inactive”. As for `NCCc1ccc(O)c(O)c1`, the Potency entry was “inactive”. As to `Cc1cc2nc3c(=O)[nH]c(=O)nc-3n(C[C@H](O)[C@H](O)[C@H](O)COP(=O)(O)OP(=O)(O)OC[C@H]3O[C@@H](n4cnc5c(N)ncnc54)[C@H](O)[C@H]3O)c2cc1C`, the Potency result was “inactive”. For `COc1cc2c(NC3CCN(C)CC3)nc(N3CCCCC3)nc2cc1OCCCN(C)C` the value was “inactive”; for `NC(Cc1c[nH]c2ccc(O)cc12)C(=O)O` (stereo not given), “inactive”; for `CC(Cc1ccc(O)c(O)c1)C(C)Cc1ccc(O)c(O)c1` (stereo not given), 39.8 µM (active). As for `Cc1cccc(/C=C/c2ccccc2)n1`, the Potency entry was “inactive”. The same measure for `COc1cc2c(NC3CCN(CC4CCCCC4)CC3)nc(N3CCCCC3)nc2cc1OCCCN1CCCCC1`: “inactive”; for `Cc1[nH]c(=O)c(C#N)cc1-c1ccc2nccn2c1`: “inactive”; for `Oc1ccc2ccccc2c1SSc1c(O)ccc2ccccc12`: “inactive”. The same measure for `Cc1cc2c(cc1Cl)N(C(=O)Nc1ccc(Oc3cccnc3C)nc1)CC2`: “inactive”; for `O=c1cc(-c2ccccc2)oc2c(O)c(O)ccc12`: “inactive”; for `Cc1cc(C)c(/C=C2\C(=O)Nc3ccccc32)[nH]1`: “inactive”. For `COc1cc(/C=C(\C#N)C(=O)Nc2nnc(C(F)(F)F)s2)ccc1OCc1ccc(C(F)(F)F)cc1C(F)(F)F` the value was “inactive”; for `COc1cc2c(NC3CCN(C)CC3)cc(N3CCCCN(C)CC3)cc2cc1OCCOCCN(C)C`, “inactive”.

As to `O=C(N[C@@H](Cc1ccccc1)C(=O)CCl)OCc1ccccc1`, the Potency entry is “inactive”. For `CC(C)NC[C@@H](O)c1ccc(O)c(O)c1` the value was “inactive”; for `Oc1ccc(Cn2cc[nH]c2=S)cc1`, “inactive”. The same measure for `Nc1nc(=S)c2ncn([C@@H]3O[C@H](CO)[C@@H](O)[C@H]3O)c2[nH]1`: “inactive”; for `COc1cc(CNC(=O)CCCCCCC(C)C)ccc1O`: “inactive”; for `C=CCN1CCc2c(cc(O)c(O)c2Cl)C(c2ccccc2)C1` (stereo not given): “inactive”. Take `CC(C)=CCNc1ncnc2c1ncn2[C@@H]1O[C@H](CO)[C@@H](O)[C@H]1O`: the Potency entry was “inactive”. For `N[C@@H](Cc1c[nH]c2ccc(O)cc12)C(=O)O` the value was “inactive”; for `Oc1cc2c(cc1O)C(c1ccccc1)CNCC2` (stereo not given), “inactive”; for `NCC(O)C1CCCCCCC1` (stereo not given), “inactive”. For `C[C@](Cc1ccc(O)c(O)c1)(NN)C(=O)O` the value was “inactive”; for `c1ccc(CN2CCC3(CCCc4ccccc43)CC2)cc1`, “inactive”; for `NS(=O)(=O)c1cccc2c1c([N+](=O)[O-])cc1nc(O)c(O)nc12`, “inactive”. As to `C[C@H](Cc1ccc(O)c(O)c1)[C@@H](C)Cc1ccc(O)c(O)c1`, the Potency was 22.4 µM (active) and 25.1 µM (active). The same measure for `COc1cccc(OC)c1OCCNCC1CSc2ccccc2O1` (stereo not given): “inactive”; for `Cc1cc(O)c2c(c1)C(=O)c1cc(O)cc(O)c1C2=O`: “inactive”; for `C/C(=C\CNc1ncnc2c1ncn2[C@@H]1O[C@H](CO)[C@@H](O)[C@H]1O)CO`: “inactive”. For `COc1cc2nc(N3CCCN(C)CC3)nc(N3CCN(C)CC3)c2cc1OC` the value was “inactive”; for `CNC(=O)c1cnn(-c2nc(N)c3ncn([C@@H]4O[C@H](CO)[C@@H](O)[C@H]4O)c3n2)c1`, “inactive”. For `O=C(Nc1ccc([N+](=O)[O-])cc1Cl)c1cc(Cl)ccc1O` the value was “inactive”; for `CC/C(=C(\c1ccccc1)c1ccc(OCCN(C)C)cc1)c1ccccc1`, “inactive”; for `Oc1ccc(C2CNCc3sccc32)cc1O` (stereo not given), 35.5 µM (active). Consider `C#CCN(C)CCCOc1ccc(Cl)cc1Cl`, for which the Potency result was “inactive”.

On to `O=c1ccc2ccc(O)c(O)c2o1`, for which the Potency entry is “inactive”.

For the compound `CN(C)CCCN1c2ccccc2Sc2ccc(C(F)(F)F)cc21`, the Potency result is “inactive”. For `CCn1nc(C(=O)O)c(=O)c2cc3c(cc21)OCO3` the value was “inactive”; for `NC[C@@H]1O[C@H](c2ccccc2)Cc2c1ccc(O)c2O`, “inactive”. Take `CCC(=O)c1ccc2c(c1)N(CCCN(C)C)c1ccccc1S2`: the Potency result is “inactive”.
